About 79,000 compounds went through this panel and 15% of them were active in at least one assay; those are over-represented in the sample as a whole. Active and inactive are the calls of the source. No stated cut-off is given here; in the data, active means growth inhibition above about 70%; inactive means the rest.
How the values were obtained:
[1] = NCI Yeast Anticancer Drug Screen. Data for the rad50 strain (AID 155);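 further: 0% = growth of vehicle-only cultures of the same strain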; conditions: S. cerevisiae rad50 strain growth inhibition, active compounds read high
Procedure, shortened: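 Readout: growth inhibition relative to vehicle-treated cultures. Compound exposure was carried out in a genetically defined yeast strain deficient in DNA damage repair.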

[2] = NCI Yeast Anticancer Drug Screen. Data for the mec2-1 strain (AID 157); conditions: S. cerevisiae mec2-1 strain, active compounds read high
Procedure, shortened: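 Strain: mec2-1 (DNA repair/cell cycle alteration). Compound exposure, then growth measured; inhibition expressed relative to vehicle.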

[3] = NCI Yeast Anticancer Drug Screen. Data for the sgs1 mgt1 strain (AID 161);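 further: 0% = growth of cultures given vehicle only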; conditions: S. cerevisiae sgs1 mgt1 strain, active compounds read high
Procedure, shortened: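 Test agents were incubated with a DNA-repair-mutant yeast strain. Growth was then read and compared against vehicle-treated controls.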

[4] = NCI Yeast Anticancer Drug Screen. Data for the cln2 rad14 strain (AID 165);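 further: 0% = growth equal to vehicle treated cultures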; conditions: S. cerevisiae cln2 rad14 strain, active compounds read high
Procedure, shortened: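 Compounds are applied to the cln2 rad14 yeast strain, and growth is then compared with that of vehicle-treated cultures to give inhibition.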

[5] = NCI Yeast Anticancer Drug Screen. Data for the bub3 strain (AID 167); conditions: S. cerevisiae bub3 mutant strain, active compounds read high
Procedure, shortened: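 Readout: yeast growth inhibition, expressed relative to vehicle-only wells. The test organism is a mutant strain from a panel with lesions in DNA repair or checkpoint genes.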

[6] = NCI Yeast Anticancer Drug Screen. Data for the mlh1 rad18 strain (AID 175); conditions: S. cerevisiae mlh1 rad18 strain growth inhibition, active compounds read high
Procedure, shortened: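 Read-out is yeast growth inhibition, calculated against vehicle-only controls. The compound was applied to a strain engineered with DNA damage repair alterations.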

[7] = at 5.0 µM (retest, dose inferred, filed as 0.5)
[8] = at 50.0 µM (retest, dose inferred, filed as 5.0)

Measured: growth inhibition

Cc1nn(-c2ccc(Cl)cc2)c2nc(N)nc(N)c12
inactive: [1]; [7] 3% | [1]; [8] 0% | [1]; at 50.0 µM 30.2% | [2]; [7] -3% | [2]; [8] 11% | [2]; at 50.0 µM 30.6% | [3]; [7] 2% | [3]; [8] -2% | [3]; at 50.0 µM 34.4% | [4]; [7] -5% | [4]; [8] -6% | [4]; at 50.0 µM 62.6% | [5]; [7] -1% | [5]; [8] 0% | [5]; at 50.0 µM 21.2% | [6]; [7] 0% | [6]; [8] 9% | [6]; at 50.0 µM 45.4%

CCOC(=O)c1ccc(NC(=O)CCl)cc1
inactive: [1]; [7] 3% | [1]; at 50.0 µM 51.9% | [2]; [7] 8% | [2]; at 50.0 µM 38.7% | [3]; [7] 21% | [3]; at 50.0 µM 67.5% | [4]; [7] 8% | [4]; at 50.0 µM 28.7% | [5]; [7] 0% | [5]; at 50.0 µM 40% | [6]; [7] 12% | [6]; at 50.0 µM 64.2%
active: [1]; [8] 99% | [2]; [8] 98% | [3]; [8] 98% | [4]; [8] 91% | [5]; [8] 95% | [6]; [8] 99%

Oc1cc(O)cc(O)c1
active: [1]; [8] 76%
inactive: [1]; [7] 10% | [1]; at 50.0 µM 15.7% | [2]; [7] -2% | [2]; [8] 18% | [2]; at 50.0 µM -4.05% | [3]; [7] 0% | [3]; [8] 19% | [3]; at 50.0 µM 12.3% | [4]; [7] 5% | [4]; [8] 17% | [4]; at 50.0 µM 7.85% | [5]; [7] -4% | [5]; [8] 6% | [5]; at 50.0 µM 69% | [6]; [7] -5% | [6]; [8] 16% | [6]; at 50.0 µM 23.3%

O=[N+]([O-])c1c(Cl)ccc2nsnc12
inactive: [1]; [7] 24% | [2]; [7] -27% | [3]; [7] -14% | [4]; [7] -56% | [5]; [7] -49% | [6]; [7] -50%
active: [1]; [8] 97% | [1]; at 50.0 µM 99.4% | [2]; [8] 97% | [2]; at 50.0 µM 99.2% | [3]; [8] 98% | [3]; at 50.0 µM 98.8% | [4]; [8] 84% | [4]; at 50.0 µM 98.6% | [5]; [8] 96% | [5]; at 50.0 µM 98.5% | [6]; [8] 97% | [6]; at 50.0 µM 99%

O=[N+]([O-])c1ccc2c(c1)/C(=C/c1ccccc1O)c1ccccc1-2
active: [1]; [8] 91% | [1]; at 50.0 µM 92.7% | [2]; [7] 81% | [2]; [8] 93% | [2]; at 50.0 µM 90.5% | [3]; [8] 92% | [3]; at 50.0 µM 88.5% | [4]; [8] 87% | [4]; at 50.0 µM 84.3% | [5]; [8] 91% | [5]; at 50.0 µM 92% | [6]; [7] 89% | [6]; [8] 91% | [6]; at 50.0 µM 90.2%
inactive: [1]; [7] 66% | [3]; [7] 69% | [4]; [7] 52% | [5]; [7] 42%

— PubChem BioAssay (NCI)
